Results taken from PubChem BioAssay (Tox21).
Results filed as inconclusive are left out. Calls of active or inactive are those of the source. Unless noted, calls follow the shape of the dose curve; as a rule, active = well fitted curve in the direction sought with a large enough effect in the repeat runs; inconclusive = weak or mixed curves; inactive = no such curve, though single readings can be large; an effect the other way counts as inactive or inconclusive.

How the values were obtained:
[1] = qHTS assay to identify small molecule agonists of the sonic hedgehog signaling (Shh) pathway (AID 1259368; calls by dose curve;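 also: NIH/3T3-derived 3T3Gli1-Luc cells carrying a stable Gli1-driven firefly luciferase reporter; series mostly up to about 92 µM; nearly all actives have a fitted effect of over 15% in size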)
Procedure, shortened: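 Mouse fibroblast (NIH/3T3) reporter cells with stably integrated Gli1-Luc were treated 24 hr with compound; firefly luciferase luminescence served as the read-out.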

[2] = biological target: Estrogen receptor beta (Homo sapiens) (UniProt Q92731); test: qHTS assay to identify small molecule agonists of the estrogen receptor beta (ER-beta) signaling pathway (AID 1259377; active = well fitted activation curve with a large enough effect in the signal ratio in the repeat runs, not every such curve was filed as active; the % refers to the signal ratio; also: potency is read from the fitted curve at half-maximal effect)
Procedure, shortened: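 Ratiometric beta-lactamase FRET read-out came after 2 h substrate loading at room temperature. It followed 16 h compound treatment at 37C of GripTite HEK293T cells carrying a UAS-bla reporter, plated in 2% charcoal-stripped FBS medium.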

[3] = biological target: Estrogen receptor beta (Homo sapiens) (UniProt Q92731); test: qHTS assay to identify small molecule antagonists of the estrogen receptor beta (ER-beta) signaling pathway (AID 1259378; active = well fitted inhibition curve with a large enough effect in the signal ratio in the repeat runs, not every such curve was filed as active; the % refers to the signal ratio; also: potency is read from the fitted curve at half-maximal effect)
Procedure, shortened: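 Antagonist mode: compounds added to beta-lactamase reporter HEK293T ER-beta-UAS cells stimulated with E2 (1nM final), 16 hr at 37C. LiveBLAzer B/G FRET substrate, 2 hours room temperature, fluorescence read-out.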

[4] = qHTS assay to identify small molecule agonists of the androgen receptor (AR) signaling pathway in the presence of an antagonist - cell viability counter screen (AID 1259379); also: nearly all actives have a fitted effect of over 25% in size; also: potency is read from the fitted curve at half-maximal effect
Procedure, shortened: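 A CellTiter-Fluor read-out measured viability of MDA-kb2 reporter cells (MMTV promoter with AR and GR response elements). Treatment: nilutamide 3.0uM final with compounds at 15 concentrations, 16 hr, 37C, 0% CO2.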

[5] = qHTS assay to identify small molecule agonists of the estrogen receptor beta (ER-beta) signaling pathway - cell viability counter screen (AID 1259380); also: nearly all actives have a fitted effect of over 30% in size; also: potency is read from the fitted curve at half-maximal effect
Procedure, shortened: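 Cells used were ER-beta-UAS-bla HEK293T in medium with 2% charcoal-stripped FBS. They were treated for 16 hr at 37C. Viability came from CellTiter-Glo luminescence.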

[6] = qHTS assay to identify small molecule antagonists of the estrogen receptor beta (ER-beta) signaling pathway - cell viability counter screen (AID 1259382); also: nearly all actives have a fitted effect of over 55% in size; also: potency is read from the fitted curve at half-maximal effect
Procedure, shortened: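 Agonist-stimulated (1nM E2) ER-beta-UAS-bla HEK293T cells are incubated with library compounds for 16 hr at 37C. Cell viability is then assessed in the reporter-assay wells by adding CellTiter-Glo and reading luminescence after 30 min.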

[7] = biological target: Estrogen receptor (Homo sapiens) (UniProt P03372); test: qHTS assay to identify small molecule agonists of the estrogen receptor alpha (ER-alpha) signaling pathway in the presence of an antagonist (AID 1259383; calls by dose curve; also: nearly all actives have a fitted effect of over 15% in size; also: potency is read from the fitted curve at half-maximal effect; as to activation: top concentration of the series differs between compounds)
Procedure, shortened: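 Using VM7Luc4E2 cells seeded 24hr before treatment, antagonist ICI-182,780 (10.0nM final) was added, followed by compounds at 15 concentrations. Plates incubated 22hr; ONE-Glo luminescence quantified reporter activity.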

[8] = qHTS assay to identify small molecule agonists or antagonists of the thyroid stimulating hormone receptor (TSHR) signaling pathway - wild type cell line counter screen (AID 1259384; calls by dose curve)
Procedure, shortened: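 Counter screen in untransfected Hek293: compounds (15-point titration, triplicate) plus phosphodiesterase inhibitor Ro20-1724 added after 18 h plating; 30 min RT. Intracellular cAMP via competitive d2/cryptate immunoassay, 1 h incubation.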

[9] = biological target: Thyrotropin receptor (Homo sapiens) (UniProt P16473); test: qHTS assay to identify small molecule antagonists of the thyroid stimulating hormone receptor (TSHR) signaling pathway (AID 1259385; calls by dose curve; also: nearly all actives have a fitted effect of over 20% in size; also: potency is read from the fitted curve at half-maximal effect)
Procedure, shortened: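 Antagonist mode: compound-treated TSHR-expressing HEK293 cells were stimulated with 1.5 ng/mL TSH (final) in presence of Ro20-1724 for 30 min at RT. HTRF cAMP detection after 1 h; each compound tested at 15 concentrations, triplicate.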

[10] = qHTS assay to identify small molecule agonists of the estrogen receptor alpha (ER-alpha) signaling pathway in the presence of an antagonist - cell viability counter screen (AID 1259386);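 also: cells exposed to compounds for 22 h at 37 °C before the viability read; nearly all actives have a fitted effect of over 30% in size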; also: potency is read from the fitted curve at half-maximal effect
Procedure, shortened: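 ICI-182,780 at 10.0nM final accompanies the compound titration (15 concentrations, 22hr, 37C) on VM7Luc4E2 cells. The CellTiter-Fluor fluorescence readout runs in the same wells as the luciferase assay.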

[11] = biological target: Progesterone receptor (Homo sapiens) (UniProt P06401); test: qHTS assay to identify small molecule agonists of the progesterone receptor (PR) signaling pathway (AID 1346784; calls by dose curve; also: nearly all actives have a fitted effect of over 30% in size)
Procedure, shortened: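 Agonist qHTS: compounds pinned onto 3,000 PR-UAS-bla HEK 293T cells per well in charcoal-stripped serum medium, 16hr at 37C, then beta-lactamase activity measured by LiveBLAzer FRET fluorescence after 2 hours at room temperature.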

[12] = biological target: Progesterone receptor (Homo sapiens) (UniProt P06401); test: qHTS assay to identify small molecule antagonists of the progesterone receptor (PR) signaling pathway (AID 1346795; active = well fitted inhibition curve with a large enough effect in the signal ratio in the repeat runs, not every such curve was filed as active; the % refers to the signal ratio)
Procedure, shortened: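 Antagonist mode with agonist R5020 at 1 nM final and 16 hr incubation at 37C. Reporter was beta-lactamase driven by UAS in HEK293T (PR-UAS-bla), 2% charcoal-stripped serum; signal from LiveBLAzer FRET substrate, 2 hr at room temperature.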

[13] = qHTS assay to identify small molecule agonists of the progesterone receptor (PR) signaling pathway - cell viability counter screen (AID 1346799; calls by dose curve; also: nearly all actives have a fitted effect of over 45% in size; also: potency is read from the fitted curve at half-maximal effect)
Procedure, shortened: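 Cytotoxicity measured by CellTiter-Glo luminescence (30 min, RT) in the same wells as the PR beta-lactamase agonist read. Those HEK293T cells had 16 h compound treatment at 37 C in 2% charcoal-stripped FBS medium.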

[14] = qHTS assay to identify small molecule antagonists of the TGF-beta/Smad signaling pathway - cell viability counter screen (AID 1346824); also: nearly all actives have a fitted effect of over 50% in size
Procedure, shortened: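 Cytotoxicity counter-screen run in the same wells as the beta-lactamase Smad reporter read: CellTiter-Glo luminescence after 30 min at room temperature. HEK 293T SBE-bla cells had 5 hr compound exposure at 37 C with TGF-beta1 (0.25 ng/mL stock).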

[15] = qHTS assay to identify small molecule agonists of the TGF-beta/Smad signaling pathway - cell viability counter screen (AID 1346829); also: top concentration of the series differs between compounds; nearly all actives have a fitted effect of over 45% in size
Procedure, shortened: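 Luminescence from CellTiter-Glo, read after a 30 min room-temperature incubation, gives cell viability of SBE-bla HEK 293T cells treated 5 hr with compounds at 37 C.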

[16] = qHTS assay to identify small molecule agonists of the TGF-beta/Smad signaling pathway (AID 1346859; active = well fitted activation curve with a large enough effect in the signal ratio in the repeat runs, not every such curve was filed as active; the % refers to the signal ratio; also: series mostly up to about 77 µM)
Procedure, shortened: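 Fluorescence (ex 405 nm; em 460 and 530 nm) was read 2 h after LiveBLAzer FRET substrate at RT. The preceding compound treatment of overnight-plated SBE-bla HEK293T cells lasted 5 h at 37 C.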

[17] = biological target: Thyrotropin-releasing hormone receptor (Homo sapiens) (UniProt P34981); test: qHTS assay to identify small molecule antagonists of the thyrotropin-releasing hormone receptor (TRHR) signaling pathway (AID 1346877; active = well fitted inhibition curve with a large enough effect in the repeat runs, not every such curve was filed as active; also: series mostly up to about 51 µM)
Procedure, shortened: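 Screening used HEK293 cells engineered with TRHR, with a brief 5 min room-temperature compound exposure preceding addition of TRH to 1 nM. The read-out was kinetic calcium-dye fluorescence, concentration-response from 15 doses in triplicate.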

[18] = qHTS assay to identify small molecule antagonists of the sonic hedgehog signaling (Shh) pathway (AID 1259369; calls by dose curve; also: nearly all actives have a fitted effect of over 45% in size; also: potency is read from the fitted curve at half-maximal effect)
Procedure, shortened: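 Conditioned medium drives Shh signalling in 3T3Gli1-Luc cells; compounds in DMSO co-applied, 24hr at 37 C, then luciferase luminescence.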

[19] = qHTS assay to identify small molecule antagonists of the progesterone receptor (PR) signaling pathway - cell viability counter screen (AID 1346798); also: nearly all actives have a fitted effect of over 50% in size; also: potency is read from the fitted curve at half-maximal effect
Procedure, shortened: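 Cytotoxicity read as CellTiter-Glo luminescence (30 min, room temperature) in the same wells as the beta-lactamase readout. HEK293T PR-UAS-bla cells in charcoal-stripped 2% FBS received compound and R5020, then 16 h at 37C, 5% CO2.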

[20] = biological target: Androgen receptor (Homo sapiens) (UniProt P10275); test: qHTS assay to identify small molecule agonists of the androgen receptor (AR) signaling pathway in the presence of an antagonist (AID 1259381; calls by dose curve; also: nearly all actives have a fitted effect of over 15% in size)
Procedure, shortened: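 Using human MDA-kb2 cells with an MMTV promoter–luciferase construct (AR and GR response elements), agonist activity is scored under 3.0uM nilutamide (final) co-treatment; 16hr incubation, 37C, luminescence readout via ONE-Glo.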

Measured: Potency

Sequence of Thyrotropin receptor (Homo sapiens) (P16473 whole entry, looked up): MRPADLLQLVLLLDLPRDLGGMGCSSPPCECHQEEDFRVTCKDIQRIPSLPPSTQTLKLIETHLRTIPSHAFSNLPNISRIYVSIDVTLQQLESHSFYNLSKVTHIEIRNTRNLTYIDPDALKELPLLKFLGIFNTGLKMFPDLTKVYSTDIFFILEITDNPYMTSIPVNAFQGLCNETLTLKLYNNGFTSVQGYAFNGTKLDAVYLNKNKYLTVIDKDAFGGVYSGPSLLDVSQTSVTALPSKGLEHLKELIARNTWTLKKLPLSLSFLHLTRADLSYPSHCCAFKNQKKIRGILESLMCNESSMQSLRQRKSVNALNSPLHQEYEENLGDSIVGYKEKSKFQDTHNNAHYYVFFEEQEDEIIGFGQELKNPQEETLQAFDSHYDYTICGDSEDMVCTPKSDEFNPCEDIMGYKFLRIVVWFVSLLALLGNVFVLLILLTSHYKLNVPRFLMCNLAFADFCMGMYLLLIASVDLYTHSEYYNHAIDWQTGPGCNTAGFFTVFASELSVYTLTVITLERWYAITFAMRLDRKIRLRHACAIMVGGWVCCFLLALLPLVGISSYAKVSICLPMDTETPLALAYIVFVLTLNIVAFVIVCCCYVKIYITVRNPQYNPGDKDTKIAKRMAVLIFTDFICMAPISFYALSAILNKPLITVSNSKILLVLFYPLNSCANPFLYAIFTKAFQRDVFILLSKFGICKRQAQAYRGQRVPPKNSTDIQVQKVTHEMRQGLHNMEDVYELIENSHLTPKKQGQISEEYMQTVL
Sequence of Estrogen receptor (Homo sapiens) (P03372 whole entry, looked up): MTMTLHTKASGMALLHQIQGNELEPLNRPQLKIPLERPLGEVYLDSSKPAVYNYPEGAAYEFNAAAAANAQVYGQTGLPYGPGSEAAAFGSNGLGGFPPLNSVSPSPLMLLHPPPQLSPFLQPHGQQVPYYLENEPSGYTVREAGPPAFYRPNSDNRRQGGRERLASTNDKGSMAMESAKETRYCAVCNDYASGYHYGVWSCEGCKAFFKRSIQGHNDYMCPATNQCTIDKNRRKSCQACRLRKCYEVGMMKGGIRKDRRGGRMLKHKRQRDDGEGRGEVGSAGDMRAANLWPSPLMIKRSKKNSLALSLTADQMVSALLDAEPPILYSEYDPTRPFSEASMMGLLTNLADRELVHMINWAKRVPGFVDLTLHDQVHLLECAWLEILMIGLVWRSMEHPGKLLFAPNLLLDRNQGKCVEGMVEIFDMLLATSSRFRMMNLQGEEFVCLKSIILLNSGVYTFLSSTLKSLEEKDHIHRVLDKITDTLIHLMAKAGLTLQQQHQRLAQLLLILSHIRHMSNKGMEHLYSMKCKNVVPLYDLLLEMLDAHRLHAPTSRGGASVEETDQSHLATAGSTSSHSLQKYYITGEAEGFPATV
Sequence of Estrogen receptor beta (Homo sapiens) (Q92731 whole entry, looked up): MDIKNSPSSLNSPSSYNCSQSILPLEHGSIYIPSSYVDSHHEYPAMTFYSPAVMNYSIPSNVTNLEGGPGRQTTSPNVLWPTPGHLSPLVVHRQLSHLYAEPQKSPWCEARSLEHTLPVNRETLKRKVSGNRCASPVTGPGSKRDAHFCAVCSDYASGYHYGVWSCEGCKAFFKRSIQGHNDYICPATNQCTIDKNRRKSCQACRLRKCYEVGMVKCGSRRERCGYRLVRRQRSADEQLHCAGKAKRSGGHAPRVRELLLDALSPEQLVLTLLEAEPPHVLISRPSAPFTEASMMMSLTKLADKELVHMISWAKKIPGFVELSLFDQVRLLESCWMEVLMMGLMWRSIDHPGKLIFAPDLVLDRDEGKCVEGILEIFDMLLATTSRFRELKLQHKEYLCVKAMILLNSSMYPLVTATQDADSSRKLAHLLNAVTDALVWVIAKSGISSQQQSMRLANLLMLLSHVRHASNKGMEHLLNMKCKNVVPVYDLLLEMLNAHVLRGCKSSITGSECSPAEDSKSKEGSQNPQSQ
Sequence of Thyrotropin-releasing hormone receptor (Homo sapiens) (P34981 whole entry, looked up): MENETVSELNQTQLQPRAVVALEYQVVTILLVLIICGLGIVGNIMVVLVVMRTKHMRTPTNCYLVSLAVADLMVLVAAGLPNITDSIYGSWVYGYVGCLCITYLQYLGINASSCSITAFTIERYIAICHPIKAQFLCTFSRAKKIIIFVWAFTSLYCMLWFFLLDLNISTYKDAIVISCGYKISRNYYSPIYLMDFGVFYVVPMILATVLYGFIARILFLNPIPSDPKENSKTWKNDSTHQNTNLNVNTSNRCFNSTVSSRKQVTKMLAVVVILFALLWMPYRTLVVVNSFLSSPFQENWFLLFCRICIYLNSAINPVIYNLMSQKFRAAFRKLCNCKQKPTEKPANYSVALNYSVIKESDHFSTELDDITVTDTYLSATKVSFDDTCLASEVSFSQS
Sequence of Progesterone receptor (Homo sapiens) (P06401 whole entry, looked up): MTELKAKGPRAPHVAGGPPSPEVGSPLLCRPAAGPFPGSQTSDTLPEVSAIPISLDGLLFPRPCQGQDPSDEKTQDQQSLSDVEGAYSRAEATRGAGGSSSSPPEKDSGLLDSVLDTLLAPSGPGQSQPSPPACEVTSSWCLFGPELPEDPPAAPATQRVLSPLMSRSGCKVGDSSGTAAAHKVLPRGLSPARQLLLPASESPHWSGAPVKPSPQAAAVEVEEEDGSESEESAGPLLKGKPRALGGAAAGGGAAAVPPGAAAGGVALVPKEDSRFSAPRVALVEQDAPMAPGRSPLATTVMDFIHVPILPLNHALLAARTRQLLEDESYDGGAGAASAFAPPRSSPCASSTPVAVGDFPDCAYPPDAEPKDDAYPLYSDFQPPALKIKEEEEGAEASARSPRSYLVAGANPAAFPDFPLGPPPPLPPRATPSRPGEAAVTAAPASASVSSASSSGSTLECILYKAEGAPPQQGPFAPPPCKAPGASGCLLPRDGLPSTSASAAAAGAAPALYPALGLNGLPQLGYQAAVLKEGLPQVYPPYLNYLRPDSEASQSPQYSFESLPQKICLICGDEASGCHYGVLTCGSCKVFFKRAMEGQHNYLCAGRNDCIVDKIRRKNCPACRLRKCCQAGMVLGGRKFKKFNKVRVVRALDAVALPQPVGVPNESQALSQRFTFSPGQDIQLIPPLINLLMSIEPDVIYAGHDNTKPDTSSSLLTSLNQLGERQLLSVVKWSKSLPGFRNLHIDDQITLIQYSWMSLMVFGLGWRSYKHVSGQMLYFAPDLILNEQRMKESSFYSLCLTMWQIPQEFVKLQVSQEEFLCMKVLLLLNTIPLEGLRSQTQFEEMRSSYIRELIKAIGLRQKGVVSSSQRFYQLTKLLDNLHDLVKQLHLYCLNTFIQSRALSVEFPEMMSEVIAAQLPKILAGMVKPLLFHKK
Sequence of Androgen receptor (Homo sapiens) (P10275 whole entry, looked up): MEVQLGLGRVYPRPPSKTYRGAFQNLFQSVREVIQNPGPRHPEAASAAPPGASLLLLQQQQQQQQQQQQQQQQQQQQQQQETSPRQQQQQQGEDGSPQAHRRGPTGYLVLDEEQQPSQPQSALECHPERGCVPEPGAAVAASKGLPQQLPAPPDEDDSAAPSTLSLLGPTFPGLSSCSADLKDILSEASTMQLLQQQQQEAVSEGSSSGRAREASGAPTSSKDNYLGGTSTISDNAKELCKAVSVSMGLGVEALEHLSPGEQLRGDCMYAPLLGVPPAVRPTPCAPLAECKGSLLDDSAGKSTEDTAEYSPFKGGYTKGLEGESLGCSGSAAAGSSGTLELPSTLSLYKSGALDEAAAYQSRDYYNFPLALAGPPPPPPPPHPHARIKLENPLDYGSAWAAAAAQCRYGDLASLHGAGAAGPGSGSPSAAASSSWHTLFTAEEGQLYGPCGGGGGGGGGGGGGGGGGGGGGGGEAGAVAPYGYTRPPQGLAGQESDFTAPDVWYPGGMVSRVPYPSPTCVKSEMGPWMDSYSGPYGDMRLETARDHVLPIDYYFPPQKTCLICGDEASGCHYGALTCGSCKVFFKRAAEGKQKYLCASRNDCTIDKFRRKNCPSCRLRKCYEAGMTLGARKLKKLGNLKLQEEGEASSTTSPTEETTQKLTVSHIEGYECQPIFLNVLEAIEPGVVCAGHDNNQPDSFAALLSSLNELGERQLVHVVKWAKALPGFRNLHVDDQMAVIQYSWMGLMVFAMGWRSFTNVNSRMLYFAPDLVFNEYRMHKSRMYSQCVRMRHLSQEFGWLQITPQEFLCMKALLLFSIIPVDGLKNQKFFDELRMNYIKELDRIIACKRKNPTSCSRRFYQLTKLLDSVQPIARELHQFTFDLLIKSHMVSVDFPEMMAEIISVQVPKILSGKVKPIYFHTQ

CC(C)=CC(=O)C=C(C)C
not listed: [18] | [19] | [20]
inactive: all other assays above

Cc1ccc(OC(=O)c2ccccc2O)cc1
not listed: [2] | [3] | [6] | [7] | [8] | [9] | [13] | [20]
inactive: all other assays above

C=Cc1ccc(S(=O)(=O)O)cc1
active: [9] 17.2 µM
not listed: [12] | [14] | [18] | [20]
inactive: all other assays above

C=CC(=O)OCC1CC2CC1C1CCC(COC(=O)C=C)C21 (stereo unspecified)
active: [18] 19.3 µM
not listed: [2] | [3] | [5] | [7] | [9] | [11] | [12] | [20]
inactive: all other assays above

Cc1ccc(Cl)c(Nc2ccccc2C(=O)O)c1Cl
not listed: [2] | [3] | [5] | [6] | [12] | [16] | [19] | [20]
inactive: all other assays above

COC(=O)CCS
not listed: [12] | [13] | [15] | [18] | [20]
inactive: all other assays above

CCCCN(CCCC)C(C(N)=O)c1ccc(OC)cc1 (stereo unspecified)
not listed: [2] | [8] | [9] | [13] | [17] | [18] | [20]
inactive: all other assays above

CC1=C(Br)C(=O)C(Br)=C/C1=C(/c1ccccc1S(=O)(=O)O)c1cc(Br)c(O)c(Br)c1C
active: [4] 18.6 µM | [10] 18.6 µM
not listed: [7] | [8] | [9] | [11] | [18] | [20]
inactive: all other assays above

CCOc1ccc(Cc2nccc3cc(OCC)c(OCC)cc23)cc1OCC
active: [4] 29.8 µM | [19] 18.8 µM
not listed: [2] | [3] | [10] | [12] | [13] | [17] | [18]
inactive: all other assays above

O=C(CCc1ccc(O)cc1)c1c(O)cc(O)cc1O
inactive: [1] | [5] | [20] | [6] | [8] | [9] | [11] | [14] | [16] | [17]
active: [2] 7.01 µM | [7] 24.9 µM

COc1ccccc1N1CCN(CC(O)COc2cccc3ccccc23)CC1 (stereo unspecified)
active: [3] 23.7 µM | [5] 5.96 µM | [6] 5.96 µM | [13] 33.5 µM
not listed: [7] | [12] | [17] | [18] | [19] | [20]
inactive: all other assays above

CCCCCCCC/C=C\CCCCCCCCO
not listed: [7] | [12] | [15] | [18] | [20]
inactive: all other assays above

CN1CCCN=C1COC(=O)C(O)(c1ccccc1)C1CCCCC1 (stereo unspecified)
not listed: [2] | [9] | [12] | [18] | [20]
inactive: all other assays above

CC1(C)[C@@H](OC(=O)CCC(=O)O)CC[C@]2(C)[C@H]3C(=O)C=C4[C@@H]5C[C@@](C)(C(=O)O)CC[C@]5(C)CC[C@@]4(C)[C@]3(C)CC[C@@H]12
not listed: [3] | [6] | [7] | [18] | [19] | [20]
inactive: all other assays above

CC1CC(OC(=O)C(O)c2ccccc2)CC(C)(C)N1C (stereo unspecified)
not listed: [6] | [7] | [12] | [18] | [20]
inactive: all other assays above

CCCC(C(=O)OCCN(CC)CC)(c1ccccc1)c1ccccc1
active: [5] 29.8 µM
not listed: [2] | [4] | [6] | [10] | [12] | [13] | [18] | [20]
inactive: all other assays above
